Compounds without any hit were thinned out: in the full panel of roughly 83,000, 20% have a hit.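 Values shown are percent growth following 48 h exposure of cells in 96-well plates to a single concentration of compound; below 10 was considered active.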 The source made the active and inactive calls.

The test system of this assay is DU-145 prostate. The assay can be described thus: NCI-60 one-dose screen, 48 h (100 = growth as untreated, 0 = no growth, -100 = all killed). Particulars: 10 µM unless noted.
As for `COc1cc(NCc2ccccc2O)c2ncccc2c1`, the growth is 112% (inactive). For the compound `Cc1ccc(C2=C/C(=C/c3ccc(Br)cc3)C(=O)N2CCc2ccc(S(N)(=O)=O)cc2)cc1`, the growth was 104% (inactive). The same measure for `Nc1nc(Nc2ccccc2)c2ncn(Cc3ccc4c(c3)OCO4)c2n1`: 80.9% (inactive). With `O=C(CCCSc1nc(-c2ccccc2)cc(-c2ccccc2)n1)NO`, the growth was 13.3% (inactive). The same measure for `FC(F)(F)c1ccc2c(c1)Sc1ccccc1N2`: 97.1% (inactive); for `O=C1NC(=O)C(Cc2ccccc2)(Cc2ccccc2)N1`: 111% (inactive); for `C=C(C)[C@@H]1CC[C@]2(C(=O)N3CCN(C)CC3)CC[C@]3(C)[C@H](CC[C@@H]4[C@@]5(C)C/C(=C/c6ccncc6)[C@H](O)C(C)(C)[C@@H]5CC[C@]43C)[C@@H]12`: -12.4% [100 µM] (active). `C[C@@H](NC(=O)[C@@H](CC(=O)N1CCC(N2CCCCC2)CC1)N1C(=O)[C@@H](N2C(=O)OC[C@@H]2c2ccccc2)[C@H]1/C=C/c1cccc(Cl)c1)c1ccccc1`: the growth is 88.1% (inactive). The same measure for `N#C/C(=C(/O)CCCO)c1nc2ccccc2c(=O)[nH]1`: 102% (inactive). The same measure for `Cn1cc(-c2nnc(-c3cn(C)c4ncc(Br)cc34)s2)c2cc(Br)ccc21`: 95.4% (inactive); for `CC1(C)CC[C@]2(C(=O)OC(=O)[C@]34CCC(C)(C)C[C@@H]3C3=CC[C@@H]5[C@@]6(C)CCC(=O)C(C)(C)[C@@H]6CC[C@@]5(C)[C@]3(C)CC4)CC[C@]3(C)C(=CC[C@@H]4[C@@]5(C)CCC(=O)C(C)(C)[C@@H]5CC[C@]43C)[C@H]2C1`: 77.4% [100 µM] (inactive); for `Cn1cc(-c2noc(-c3cn(C)c4ncc(Br)cc34)n2)c2cc(Cl)ccc21`: 87% (inactive). The same measure for `CCc1cccc(Cl)c1`: 111% (inactive); for `c1cc2ccc3cc2cc1CNCCN1CCNCc2ccc4ccc(cc4c2)CNCCN(CCNC3)CCNCc2ccc3ccc(cc3c2)CNCC1`: -10.1% (active); for `COc1ccc(-c2cc(-c3ccccc3)nc(NCCNc3ccnc4cc(Cl)ccc34)n2)cc1`: -73.8% (active). Take `O=C(N/N=C\c1cc(Cl)ccc1O)N/N=C/c1cc(Cl)ccc1O`: the growth is 87.4% (inactive). Under `O=C1Nc2ccccc2/C1=C/C(=O)c1ccc(N2CCCCC2)cc1` stands 66.8% (inactive); under `O=c1c2c3c(sc2n2cnnc2n1Cc1ccccc1)CCCC3`, 106% (inactive). Under `Cn1c(=O)c(C#N)c(-c2ccco2)n2c(S(=O)(=O)Cc3ccccc3)nnc12` stands 77% (inactive); under `CCCCCn1sc(=O)n(Cc2ccc(CNC(=O)OCc3ccc4cccc(O)c4n3)cc2)c1=O`, -15% (active); under `O=C(N/N=C/c1ccc([N+](=O)[O-])cc1)c1ccc(Br)o1`, 126% (inactive). Under `C=C(C)[C@@H]1CC[C@]2(COCCC#N)CC[C@]3(C)[C@H](CC[C@@H]4[C@@](C)(CCCNCCC#N)[C@H](C(=C)C)CC[C@]43C)[C@@H]12` stands 46.4% [100 µM] (inactive); under `C=C(C)[C@@H]1CC[C@]2(C(=O)OC)CC[C@]3(C)[C@H](CC[C@@H]4[C@@]5(C)CC/C(=N\OCCC(=NCCC#N)NOCCC#N)C(C)(C)[C@@H]5CC[C@]43C)[C@@H]12`, 27.5% [100 µM] (inactive).

(Values after PubChem BioAssay (NCI).)
